{"source": "the supplement of paper PMC8728848", "binders": {"B1": {"name": "PILRa (Homo sapiens), Q9UKJ1 (protein)", "chain": "MGRPLLLPLLPLLLPPAFLQPSGSTGSGPSYLYGVTQPKHLSASMGGSVEIPFSFYYPWELATAPDVRISWRRGHFHRQSFYSTRPPSIHKDYVNRLFLNWTEGQKSGFLRISNLQKQDQSVYFCRVELDTRSSGRQQWQSIEGTKLSITQAVTTTTQRPSSMTTTWRLSSTTTTTGLRVTQGKRRSDSWHISLETAVGVAVAVTVLGIMILGLICLLRWRRRKGQQRTKATTPAREPFQNTEEPYENIRNEGQNTDPKLNPKDDGIVYASLALSSSTSPRAPPSHRPLKSPQNETLYSVLKA"}}, "assay_in_all_cases": "glycan array binding signal (z-score within array); higher = stronger binding", "settings_in_all_cases": "glycan notation: IUPAC condensed, linker removed", "key": {"[1]": {"molecular_target": "Fuc(a1-2)Gal(b1-3)GalNAc(b1-4)[Neu5Ac(a2-3)]Gal(b1-4)Glc", "outline": "(§1)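 Glycan array data were curated from 3228 arrays in the Consortium for Functional Glycomics database and kept only where the protein sequence was available. Glycan names were converted to IUPAC-condensed notation, and columns mapping to the same glycan were averaged. The binding signal is a within-array Z-score, averaged across arrays of the same protein sequence at different concentrations or buffers and across linkers. Negative Z-scores can be read as non-binding.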"}, "[2]": {"molecular_target": "Fuc(a1-2)Gal(b1-3)[Fuc(a1-4)]GlcNAc(b1-2)Man(a1-3)[Fuc(a1-2)Gal(b1-3)[Fuc(a1-4)]GlcNAc(b1-2)Man(a1-6)]Man(b1-4)GlcNAc(b1-4)GlcNAc", "outline": "as §1"}, "[3]": {"molecular_target": "Fuc(a1-2)Gal(b1-4)[Fuc(a1-3)]GlcNAc(b1-2)[Fuc(a1-2)Gal(b1-4)[Fuc(a1-3)]GlcNAc(b1-4)]Man(a1-3)[Fuc(a1-2)Gal(b1-4)[Fuc(a1-3)]GlcNAc(b1-2)Man(a1-6)]Man(b1-4)GlcNAc(b1-4)GlcNAc", "outline": "as §1"}, "[4]": {"molecular_target": "Fuc(a1-2)Gal(b1-4)[Fuc(a1-3)]GlcNAc(b1-3)GalNAc", "outline": "as §1"}, "[5]": {"molecular_target": "Fuc(a1-2)[Gal(a1-3)]Gal(b1-3)GlcNAc(b1-3)GalNAc", "outline": "as §1"}, "[6]": {"molecular_target": "Fuc(a1-2)[Gal(a1-3)]Gal(b1-4)[Fuc(a1-3)]GlcNAc(b1-3)GalNAc", "outline": "as §1"}, "[7]": {"molecular_target": "Fuc(a1-2)[GalNAc(a1-3)]Gal(b1-3)GalNAc(a1-3)[Fuc(a1-2)]Gal(b1-4)GlcNAc", "outline": "as §1"}, "[8]": {"molecular_target": "Fuc(a1-2)[GalNAc(a1-3)]Gal(b1-3)GlcNAc(b1-3)GalNAc", "outline": "as §1"}, "[9]": {"molecular_target": "Fuc(a1-2)[GalNAc(a1-3)]Gal(b1-4)GlcNAc(b1-3)GalNAc", "outline": "as §1"}, "[10]": {"molecular_target": "Fuc(a1-2)[GalNAc(a1-3)]Gal(b1-4)[Fuc(a1-3)]GlcNAc(b1-3)GalNAc", "outline": "as §1"}, "[11]": {"molecular_target": "Fuc(a1-3)[Gal(b1-4)]GlcNAc(b1-2)Man(a1-6)[Gal(b1-4)GlcNAc(b1-2)Man(a1-3)]Man(b1-4)GlcNAc(b1-4)GlcNAc", "outline": "as §1"}, "[12]": {"molecular_target": "Fuc(a1-3)[Gal3S(b1-4)]GlcNAc6S", "outline": "as §1"}, "[13]": {"molecular_target": "Fuc(a1-3)[GalNAc(b1-4)]GlcNAc", "outline": "as §1"}, "[14]": {"molecular_target": "Gal(a1-3)Gal(b1-3)GlcNAc(b1-2)Man(a1-3)[Gal(a1-3)Gal(b1-3)GlcNAc(b1-2)Man(a1-6)]Man(b1-4)GlcNAc(b1-4)GlcNAc", "outline": "as §1"}, "Gal(b1-2)Gal": {"molecular_target": "Gal(b1-2)Gal", "outline": "as §1"}, "[15]": {"molecular_target": "Gal(b1-3)GlcNAc(b1-3)Gal(b1-3)GlcNAc", "outline": "as §1"}, "[16]": {"molecular_target": "Gal(b1-3)GlcNAc(b1-6)Gal(b1-4)GlcNAc", "outline": "as §1"}, "[17]": {"molecular_target": "Gal(b1-4)GlcNAc(b1-3)[GlcNAc(b1-6)]Gal(b1-4)GlcNAc", "outline": "as §1"}, "Gal(b1-6)Gal": {"molecular_target": "Gal(b1-6)Gal", "outline": "as §1"}, "Gal3S(b1-4)Glc6S": {"molecular_target": "Gal3S(b1-4)Glc6S", "outline": "as §1"}, "Gal3S(b1-4)GlcNAc6S": {"molecular_target": "Gal3S(b1-4)GlcNAc6S", "outline": "as §1"}, "[18]": {"molecular_target": "GalNAc(a1-3)GalNAc(a1-3)Gal(a1-4)Gal(b1-4)GlcNAc", "outline": "as §1"}, "GalNAc(b1-3)Gal": {"molecular_target": "GalNAc(b1-3)Gal", "outline": "as §1"}, "[19]": {"molecular_target": "GalNAc(b1-3)Gal(a1-4)Gal(b1-4)GlcNAc(b1-3)Gal(b1-4)Glc", "outline": "as §1"}, "[20]": {"molecular_target": "GalNAc(b1-3)Gal(a1-6)Gal(b1-4)Glc", "outline": "as §1"}, "GlcA(b1-3)GlcNAc": {"molecular_target": "GlcA(b1-3)GlcNAc", "outline": "as §1"}, "[21]": {"molecular_target": "GlcNAc(a1-3)Gal(b1-4)GlcNAc", "outline": "as §1"}, "[22]": {"molecular_target": "GlcNAc(b1-3)Gal(b1-4)GlcNAc(b1-3)Gal(b1-4)GlcNAc", "outline": "as §1"}, "[23]": {"molecular_target": "GlcNAc(b1-4)[GlcNAc(b1-6)]GalNAc", "outline": "as §1"}, "Man(a1-2)Man(a1-3)Man": {"molecular_target": "Man(a1-2)Man(a1-3)Man", "outline": "as §1"}, "Neu5Ac(a2-3)Gal": {"molecular_target": "Neu5Ac(a2-3)Gal", "outline": "as §1"}, "[24]": {"molecular_target": "Neu5Ac(a2-3)Gal(b1-3)GalNAc(b1-4)[Neu5Ac(a2-3)]Gal(b1-4)Glc", "outline": "as §1"}, "[25]": {"molecular_target": "Neu5Ac(a2-3)Gal(b1-3)GlcNAc", "outline": "as §1"}, "[26]": {"molecular_target": "Neu5Ac(a2-3)Gal(b1-3)GlcNAc(b1-3)Gal(b1-3)GlcNAc", "outline": "as §1"}, "Neu5Ac(a2-3)Gal(b1-4)Glc": {"molecular_target": "Neu5Ac(a2-3)Gal(b1-4)Glc", "outline": "as §1"}, "[27]": {"molecular_target": "Neu5Ac(a2-3)Gal(b1-4)GlcNAc(b1-3)Gal(b1-4)GlcNAc", "outline": "as §1"}, "[28]": {"molecular_target": "Neu5Ac(a2-3)Gal(b1-4)GlcNAc(b1-3)Gal(b1-4)GlcNAc(b1-3)Gal(b1-4)GlcNAc", "outline": "as §1"}, "[29]": {"molecular_target": "Neu5Ac(a2-3)Gal(b1-4)GlcNAc(b1-3)Gal(b1-4)[Fuc(a1-3)]GlcNAc", "outline": "as §1"}, "[30]": {"molecular_target": "Neu5Ac(a2-3)Gal(b1-4)[Fuc(a1-3)]GlcNAc6S", "outline": "as §1"}, "[31]": {"molecular_target": "Neu5Ac(a2-6)Gal(b1-4)GlcNAc(b1-2)Man(a1-3)[Man(a1-6)]Man(b1-4)GlcNAc(b1-4)GlcNAc", "outline": "as §1"}, "[32]": {"molecular_target": "Neu5Gc(a2-3)Gal(b1-4)[Fuc(a1-3)]GlcNAc", "outline": "as §1"}}, "note": "This is one part of a sample in which the strongest signals are shown more often than they occur.", "data": [{"binder": "B1", "values": [{"measurement": "glycan array binding signal (z-score)", "setting": "[1]", "value": -0.102}, {"measurement": "glycan array binding signal (z-score)", "setting": "[2]", "value": 4.38}, {"measurement": "glycan array binding signal (z-score)", "setting": "[3]", "value": 4.02}, {"measurement": "glycan array binding signal (z-score)", "setting": "[4]", "value": 5.45}, {"measurement": "glycan array binding signal (z-score)", "setting": "[5]", "value": 0.023}, {"measurement": "glycan array binding signal (z-score)", "setting": "[6]", "value": 3.41}, {"measurement": "glycan array binding signal (z-score)", "setting": "[7]", "value": -0.142}, {"measurement": "glycan array binding signal (z-score)", "setting": "[8]", "value": 4.4}, {"measurement": "glycan array binding signal (z-score)", "setting": "[9]", "value": -0.194}, {"measurement": "glycan array binding signal (z-score)", "setting": "[10]", "value": 9.37}, {"measurement": "glycan array binding signal (z-score)", "setting": "[11]", "value": -0.546}, {"measurement": "glycan array binding signal (z-score)", "setting": "[12]", "value": -0.051}, {"measurement": "glycan array binding signal (z-score)", "setting": "[13]", "value": -0.102}, {"measurement": "glycan array binding signal (z-score)", "setting": "[14]", "value": 4.98}, {"measurement": "glycan array binding signal (z-score)", "setting": "Gal(b1-2)Gal", "value": 0.001}, {"measurement": "glycan array binding signal (z-score)", "setting": "[15]", "value": 0.263}, {"measurement": "glycan array binding signal (z-score)", "setting": "[16]", "value": -0.136}, {"measurement": "glycan array binding signal (z-score)", "setting": "[17]", "value": -0.338}, {"measurement": "glycan array binding signal (z-score)", "setting": "Gal(b1-6)Gal", "value": -0.177}, {"measurement": "glycan array binding signal (z-score)", "setting": "Gal3S(b1-4)Glc6S", "value": 0.618}, {"measurement": "glycan array binding signal (z-score)", "setting": "Gal3S(b1-4)GlcNAc6S", "value": -0.01}, {"measurement": "glycan array binding signal (z-score)", "setting": "[18]", "value": -0.27}, {"measurement": "glycan array binding signal (z-score)", "setting": "GalNAc(b1-3)Gal", "value": 0.508}, {"measurement": "glycan array binding signal (z-score)", "setting": "[19]", "value": -0.169}, {"measurement": "glycan array binding signal (z-score)", "setting": "[20]", "value": -0.215}, {"measurement": "glycan array binding signal (z-score)", "setting": "GlcA(b1-3)GlcNAc", "value": 6.02}, {"measurement": "glycan array binding signal (z-score)", "setting": "[21]", "value": 0.089}, {"measurement": "glycan array binding signal (z-score)", "setting": "[22]", "value": -0.259}, {"measurement": "glycan array binding signal (z-score)", "setting": "[23]", "value": -0.213}, {"measurement": "glycan array binding signal (z-score)", "setting": "Man(a1-2)Man(a1-3)Man", "value": -0.144}, {"measurement": "glycan array binding signal (z-score)", "setting": "Neu5Ac(a2-3)Gal", "value": -0.314}, {"measurement": "glycan array binding signal (z-score)", "setting": "[24]", "value": -0.281}, {"measurement": "glycan array binding signal (z-score)", "setting": "[25]", "value": 0.854}, {"measurement": "glycan array binding signal (z-score)", "setting": "[26]", "value": -0.15}, {"measurement": "glycan array binding signal (z-score)", "setting": "Neu5Ac(a2-3)Gal(b1-4)Glc", "value": -0.248}, {"measurement": "glycan array binding signal (z-score)", "setting": "[27]", "value": 1.17}, {"measurement": "glycan array binding signal (z-score)", "setting": "[28]", "value": -0.327}, {"measurement": "glycan array binding signal (z-score)", "setting": "[29]", "value": -0.125}, {"measurement": "glycan array binding signal (z-score)", "setting": "[30]", "value": -0.092}, {"measurement": "glycan array binding signal (z-score)", "setting": "[31]", "value": -0.177}, {"measurement": "glycan array binding signal (z-score)", "setting": "[32]", "value": -0.343}]}]}
